We go through two compounds from PubChem BioAssay (NCATS).

The test system of experiment [1] is Zika virus NS2B-NS3 protease. As to the kind of experiment: Primary screen GU AMC qHTS for Zika virus inhibitors (AID 1347154).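 Also: 0% = no-inhibitor control and -100% = no-enzyme control; nearly all actives have a fitted effect of over 70% in size.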 The essentials: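 Unlinked Zika NS2B hydrophilic domain/NS3 protease domain noncovalent complex (25 nM final) in 10 mM Tris-HCl pH 8.0, 0.01% Tween 20, with AMC peptide substrate. Fluorescence (ex 340, em 450 nm) change over 15 min, room temperature; percent inhibition fitted to 4-parameter Hill equation.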

Experiment [2] is described as follows: Validation of Assay for Modulators of Lamin A Splicing (AID 1459; active = well fitted curve in the direction sought with a large enough effect in the signal ratio; the % refers to the signal ratio;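 also: cells exposed to compound for two days before reading; 0% is about no effect; ratio rise marks activators and ratio drop marks inhibitors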). A digest of the protocol: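 HeLa S3 lamin A-EGFP/DsRed2 stable clone, 600 cells/well, Opti-MEM 2% FBS; compounds by pin tool; 48 hrs, 37 °C/5% CO2; Acumen 488 nm scan, objects 10-100 um; GFP/RFP intensity ratio.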
Experiment [3] in a line: qHTS Assay for Lipid Storage Modulators (AID 1519; calls by dose curve; as to activity change, negative = inhibition: % is scaled to controls: 0 for no effect and ±100 for the full control effect). The settings on record: Drosophila S3 cells, BODIPY lipid droplet/cell ratio, laser cytometry, cells loaded with oleic acid. A digest of the protocol: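 Cells seeded at 5,000 per well were treated with compounds over a concentration series and loaded with oleic acid (400 uM, as added). Lipid droplet fluorescence (488 nm excitation, 500-530 nm channel) was read by laser-scanning cytometry and normalized to 20 uM Triacsin C.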
On the technique in general: Quantitative high-throughput screening tests each substance at several concentrations.

For experiment [4], the target named is DNA repair nuclease/redox regulator APEX1 (Homo sapiens) (UniProt P27695). As to the kind of experiment: qHTS Validation Assay for Inhibitors of the Human Apurinic/apyrimidinic Endonuclease 1 (APE1) (AID 1705;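 also: TAMRA fluorescence gain over two minutes as APE1 cuts a quenched THF abasic duplex; % is scaled to controls: 0 for no effect and ±100 for the full control effect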). A digest of the protocol: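 qHTS, 1536-well. APE1 + cpd 15 min RT → 50 nM TAMRA/BHQ-2 THF-abasic dsDNA substrate → kinetic fluorescence, 3 reads/60 s; delta(read3−read1) = reaction progress. No-enzyme buffer = negative control.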
Chain of DNA repair nuclease/redox regulator APEX1 (Homo sapiens) (P27695 whole entry, looked up): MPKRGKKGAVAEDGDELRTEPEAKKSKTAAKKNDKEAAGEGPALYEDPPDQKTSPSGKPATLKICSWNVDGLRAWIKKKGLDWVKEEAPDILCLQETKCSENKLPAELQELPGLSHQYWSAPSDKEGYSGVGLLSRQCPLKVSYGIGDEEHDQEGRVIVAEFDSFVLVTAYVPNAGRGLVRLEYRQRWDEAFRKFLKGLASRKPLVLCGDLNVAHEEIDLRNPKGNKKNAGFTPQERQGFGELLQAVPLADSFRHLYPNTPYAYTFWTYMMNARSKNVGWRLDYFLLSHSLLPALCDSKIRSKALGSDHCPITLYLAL

Experiment [5] is described as follows: Counterscreen for APE1 Inhibitors: Fluorescent Dye Displacement Validation Assay (AID 1707).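 Also: plate controls were ThO with dsDNA and no compound for no effect and ThO without dsDNA for full effect.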 The essentials: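 Compounds are scored by their ability to displace Thiazole Orange (250 nM) from a 50 nM TAMRA-tagged duplex bearing a tetrahydrofuran abasic site. Buffer is 50 mM Tris-HCl pH7.5, 50mM NaCl, 2 mM MgCl2, 0.01% Tween-20.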
Experiment [6] concerns the target Endonuclease 4 (Escherichia coli (strain K12)) (UniProt P0A6C1). As to the kind of experiment: Counterscreen for APE1 Inhibitors: qHTS Validation Assay for Inhibitors of Endonuclease IV (AID 1708). Also: % is scaled to controls: 0 for no effect and ±100 for the full control effect. A digest of the protocol:
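2 nM enzyme was preincubated with compounds for 15 min at room temperature in 50 mM Tris-HCl pH 7.5, 50 mM NaCl, 2 mM MgCl2, 1 mM DTT, 0.01% Tween-20. 50 nM THF-abasic TAMRA/BHQ-2 duplex substrate started the reaction.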
In general terms: Counterscreens check selectivity or assay interference.

Experiment [7] can be described thus: qHTS for differential inhibitors of proliferation of Plasmodium falciparum line 7G8 (AID 1815).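 Also: parasite growth measured after three days of incubation; plate controls were vehicle wells for no effect and reference inhibitor wells for full effect.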
Experiment [8] is described as follows: qHTS for differential inhibitors of proliferation of Plasmodium falciparum line GB4 (AID 1816).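 Also: parasite growth measured after 72 h incubation; 0% = vehicle DMSO and -100% = reference inhibitor.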 The note with it: Potency: Plasmodium falciparum GB4 proliferation inhibition.
Experiment [9] can be described thus: qHTS for differential inhibitors of proliferation of Plasmodium falciparum line 3D7 (AID 1876).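 Also: parasite growth measured after three days of culture; 0% = vehicle wells and -100% = reference inhibitor wells.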
A short description of experiment [10]: qHTS for differential inhibitors of proliferation of Plasmodium falciparum line D10 (AID 1877).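 Also: parasites grown with compound for 72 h before DNA staining; plate controls were vehicle wells for no effect and reference inhibitor wells for full effect.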
Experiment [11] in a line: qHTS for differential inhibitors of proliferation of Plasmodium falciparum line Dd2 (AID 1882).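 Also: compound exposure of 72 h on infected erythrocytes; plate controls were DMSO vehicle for no effect and 0.29 µM artemisinin for full effect; nearly all actives have a fitted effect of over 65% in size.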 The note with it: Potency: Plasmodium falciparum Dd2 proliferation inhibition. A digest of the protocol:
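SYBR Green I DNA fluorescence read-out, ex 485/em 535 nm. Signals were normalized to 0.29 uM artemisinin and DMSO wells, then corrected using vehicle-only plates flanking each stack. Parasite growth ran 72 h in erythrocytes before lysis.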

Experiment [12] is described as follows: qHTS for differential inhibitors of proliferation of Plasmodium falciparum line W2 (AID 1883).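 Also: parasites grown with compound for 72 h before lysis and staining; 0% = vehicle wells and -100% = control inhibitor wells.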 The settings on record: Potency: Plasmodium falciparum W2 proliferation inhibition.
A short description of experiment [13]: qHTS for differential inhibitors of proliferation of Plasmodium falciparum line HB3 (AID 1886).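 Also: parasites grown with compound for 72 h before SYBR Green readout; plate controls were vehicle for no effect and reference inhibitor for full effect.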 The settings on record: Potency: Plasmodium falciparum HB3 proliferation inhibition.
Experiment [14] can be described thus: qHTS Assay for Modulators of Human Peripheral Myelin Protein 22 (PMP22) Expression/Activity (AID 1967; active = well fitted curve in the direction sought with a large enough effect in the signal ratio; the % refers to the signal ratio;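 also: 0% = untreated cells and 100% end not stated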). A digest of the protocol:
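Luminescence ratio of Pmp22 promoter-driven green luciferase to EF-alpha-driven red luciferase, in engineered mouse MSC80 Schwann cells, served as read-out. Compounds were incubated 24h; untreated cells defined 0% Activity; curves were classified by r2, magnitude and activity.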

For experiment [15], the target named is ATP-dependent DNA helicase Q1 (Homo sapiens) (UniProt P46063). Nature of the experiment: qHTS Validation Assay for Inhibitors of RecQ-Like Dna Helicase 1 (RECQ1) (AID 2353).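 Also: plate controls were DMSO vehicle for no effect and enzyme-free control for full effect.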 A digest of the protocol: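 50 nM RECQ1T1 preincubated 15 min with compound in Tris pH 8.0 buffer with MgCl2, DTT, Tween-20 and 2.5 ug/ml poly(dI-dC); started with 200 nM TAMRA/BHQ-2 forked duplex and 2 mM ATP. Unwinding read as fluorescence (525/598 nm), two reads 2 h apart.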
Chain of ATP-dependent DNA helicase Q1 (Homo sapiens) (P46063 whole entry, looked up): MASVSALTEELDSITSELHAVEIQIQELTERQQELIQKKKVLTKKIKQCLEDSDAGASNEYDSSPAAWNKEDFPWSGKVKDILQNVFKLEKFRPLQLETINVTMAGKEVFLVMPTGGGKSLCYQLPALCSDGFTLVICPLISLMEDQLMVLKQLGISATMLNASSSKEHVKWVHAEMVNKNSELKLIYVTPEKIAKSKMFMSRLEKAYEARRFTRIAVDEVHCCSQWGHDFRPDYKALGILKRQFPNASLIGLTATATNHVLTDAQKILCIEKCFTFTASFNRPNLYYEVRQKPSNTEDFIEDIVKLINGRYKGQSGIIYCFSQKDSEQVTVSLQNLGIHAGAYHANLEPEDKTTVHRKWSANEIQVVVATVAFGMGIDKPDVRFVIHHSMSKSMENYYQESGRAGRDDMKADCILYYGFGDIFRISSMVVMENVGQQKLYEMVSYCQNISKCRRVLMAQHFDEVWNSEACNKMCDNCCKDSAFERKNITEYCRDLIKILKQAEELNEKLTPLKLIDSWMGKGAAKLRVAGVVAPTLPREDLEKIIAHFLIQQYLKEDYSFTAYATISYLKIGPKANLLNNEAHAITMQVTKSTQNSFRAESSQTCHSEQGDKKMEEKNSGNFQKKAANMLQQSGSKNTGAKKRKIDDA

A short description of experiment [16]: Validation screen for small molecules that induce DNA re-replication in MCF 10A normal breast cells (AID 463097). Also: 0% is about no effect; nearly all actives have a fitted effect of over 60% in size. A digest of the protocol:
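Image-based qHTS: normal breast cells are incubated with compound for 48 hr, stained with Hoechst, and scanned for total nuclear fluorescence. Compounds raising the fraction of nuclei with elevated DNA content count as re-replication inducers.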

A short description of experiment [17]: Quantitative high throughput screen for delayed death inhibitors of the malarial parasite plastid, 96 hour incubation (AID 488745). Also: % is scaled to controls: 0 for no effect and ±100 for the full control effect; nearly all actives have a fitted effect of over 70% in size. The essentials: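 P. falciparum carrying an integrated firefly luciferase reporter, grown in erythrocytes (2% hematocrit, 0.1% parasitemia final) in RPMI 1640/0.5% Albumax, was exposed to compound for 96 h (two generations) at 37 C, 5% CO2. Luminescence decrease indicated growth inhibition.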

Experiment [18] can be described thus: Quantitative high throughput screen for delayed death inhibitors of the malarial parasite plastid, 48 hour incubation (AID 488752). Also: % is scaled to controls: 0 for no effect and ±100 for the full control effect; nearly all actives have a fitted effect of over 65% in size. The essentials: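 Erythrocytes infected with P. falciparum carrying an integrated firefly luciferase reporter (2% hematocrit, 0.1% parasitemia final) were exposed to compounds in RPMI 1640/0.5% Albumax for 48 h at 37 C, 5% CO2. Growth inhibition was scored as reduced luminescence.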

Experiment [19] deals with M-phase phosphoprotein 8 (Homo sapiens) (UniProt Q99549). As to the kind of experiment: qHTS Validation Assay for Inhibitors for MPP8 Chromodomain Interactions with Methylated Histone Tails (AID 488949).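 Also: 50 nM MPP8 with 50 nM peptide preformed then compounds added for 30 min; AlphaScreen signal from MPP8 chromodomain bound to biotinylated H3K9me3 peptide; top concentration of the series differs between compounds; % is scaled to controls: 0 for no effect and ±100 for the full control effect; nearly all actives have a fitted effect of over 55% in size.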 The essentials: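 50 nM MPP8 + 50 nM b-H3K9me3 peptide, PBS pH 7.4/0.01% Tween-20, 30 min RT; + cpd 30 min RT; + AlphaScreen donor/Ni-chelate acceptor beads 10 ug/mL final, 30 min dark; luminescence read.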
Chain of M-phase phosphoprotein 8 (Homo sapiens) (Q99549 whole entry, looked up): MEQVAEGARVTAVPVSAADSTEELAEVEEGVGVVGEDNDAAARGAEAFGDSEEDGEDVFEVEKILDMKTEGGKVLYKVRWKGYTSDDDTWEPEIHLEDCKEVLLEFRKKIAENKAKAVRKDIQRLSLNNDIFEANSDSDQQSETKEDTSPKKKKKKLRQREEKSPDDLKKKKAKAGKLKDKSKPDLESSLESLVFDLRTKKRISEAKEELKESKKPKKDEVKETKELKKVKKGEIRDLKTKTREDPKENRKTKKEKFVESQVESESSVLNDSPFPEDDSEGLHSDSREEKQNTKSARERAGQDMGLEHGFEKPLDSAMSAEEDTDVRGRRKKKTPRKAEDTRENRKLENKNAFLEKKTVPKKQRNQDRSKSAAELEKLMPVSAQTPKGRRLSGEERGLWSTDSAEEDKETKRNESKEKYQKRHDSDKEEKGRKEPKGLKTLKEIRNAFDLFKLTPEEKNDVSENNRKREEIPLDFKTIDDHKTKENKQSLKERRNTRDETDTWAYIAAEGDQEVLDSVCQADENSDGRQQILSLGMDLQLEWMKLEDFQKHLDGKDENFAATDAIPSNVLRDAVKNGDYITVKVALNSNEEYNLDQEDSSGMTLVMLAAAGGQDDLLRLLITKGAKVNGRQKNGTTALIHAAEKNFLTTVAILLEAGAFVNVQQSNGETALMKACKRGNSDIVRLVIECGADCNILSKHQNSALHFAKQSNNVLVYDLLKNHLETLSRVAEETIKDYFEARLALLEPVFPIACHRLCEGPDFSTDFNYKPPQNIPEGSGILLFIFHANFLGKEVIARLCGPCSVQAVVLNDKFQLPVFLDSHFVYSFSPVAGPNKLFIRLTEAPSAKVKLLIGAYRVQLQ

The target in experiment [20] is Thyrotropin receptor (Homo sapiens) (UniProt P16473). Nature of the experiment: qHTS Assay for Antagonists of the Thyroid Stimulating Hormone Receptor (AID 488980). Also: 0% is about no effect. A digest of the protocol:
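Readout is cAMP by HTRF competition between cellular cAMP and cAMP-d2 for a cryptate-labelled antibody. Antagonism was assessed in TSHR-transfected HEK293 cells stimulated with 4 nM TSH (EC80, final) in the presence of RO 20-1724.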

Experiment [21] has as its target Thyrotropin-releasing hormone receptor (Homo sapiens) (UniProt P34981). Nature of the experiment: qHTS for Small Molecule Agonists and Allosteric Enhancers of Human TRH Receptor: Validation Screen for Agonists (AID 493127;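 active = calcium activation more than 3 SD above the typical response in the agonist read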;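 also: intracellular calcium rise by fluo-8 fluorescence before TRH EC20 addition; 0% is about no effect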). The note with it: TRH receptor agonist cell assay; at 2 µM; stronger effect = higher value. A digest of the protocol: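 TRHR-expressing cells were plated overnight in serum-containing medium, then loaded with fluo-8 calcium dye at room temperature for 30 min–1.5 h. After a 10 s baseline, compound was pin-transferred and calcium fluorescence (ex 480/em 530) read kinetically for agonist response.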

For experiment [22], the target named is Galactokinase (Homo sapiens) (UniProt P51570). As to the kind of experiment: qHTS Validation Assay for Inhibitors of Human Galactokinase (GALK) (AID 493189). Also: 0% is about no effect. A digest of the protocol: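 5 nM GALK / 100 uM galactose / 35 uM ATP, 20 mM HEPES pH8.0, 5 mM MgCl2, 60 mM NaCl, 1 mM DTT, 0.01% BSA (final). RT 1 h; Kinase-Glo Plus luminescence.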
Chain of Galactokinase (Homo sapiens) (P51570 whole entry, looked up): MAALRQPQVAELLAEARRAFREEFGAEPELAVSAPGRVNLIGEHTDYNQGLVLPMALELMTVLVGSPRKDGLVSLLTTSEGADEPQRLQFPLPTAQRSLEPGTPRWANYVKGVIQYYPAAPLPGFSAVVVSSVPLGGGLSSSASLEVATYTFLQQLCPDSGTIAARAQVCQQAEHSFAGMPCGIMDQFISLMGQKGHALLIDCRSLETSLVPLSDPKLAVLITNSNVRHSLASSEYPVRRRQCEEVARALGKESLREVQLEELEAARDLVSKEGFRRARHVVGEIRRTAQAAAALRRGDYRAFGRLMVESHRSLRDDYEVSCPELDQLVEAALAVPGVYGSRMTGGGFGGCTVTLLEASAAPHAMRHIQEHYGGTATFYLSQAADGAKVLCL
Experiment [23] can be described thus: Validation screen for small molecules that induce DNA re-replication in SW480 colon adenocarcinoma cells (AID 504364). Also: 0% is about no effect. The essentials:
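SW480 cells seeded at 250 per well were exposed to compound or DMSO for 48 hr at 37 C, 5% CO2, then stained with Hoechst for 40 min. DNA content per nucleus was imaged (405 nm ex, 500-530 nm em).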

Experiment [24] addresses Voltage-gated inwardly rectifying potassium channel KCNH2 (Homo sapiens) (UniProt Q12809). Nature of the experiment: qHTS Assay for Small Molecule Inhibitors of the Human hERG Channel Activity (AID 588834).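 Also: top concentration of the series differs between compounds; % is scaled to controls: 0 for no effect and ±100 for the full control effect; lower thallium flux fluorescence means stronger hERG block; nearly all actives have a fitted effect of over 50% in size.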 A digest of the protocol:
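hERG-BacMam U2OS, 2000 cells/well; 0.7X FluxOR loading 1 hr RT dark; cpd ~10 min 37 °C; stim buffer; FDSS fluorescence 2 min @ 1 s; AC50 Hill fit.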

Experiment [25] is described as follows: Primary qHTS for small molecule stabilizers of the endoplasmic reticulum resident proteome: Secreted ER Calcium Modulated Protein (SERCaMP) assay (AID 1508630). Also: % is scaled to controls: 0 for no effect and ±100 for the full control effect. A digest of the protocol: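 GLuc-SERCaMP-expressing SH-SY5Y cells, pretreated 16 h with compound, are challenged with thapsigargin to empty ER calcium stores; after 4 h, coelenterazine is added directly to the medium and luminescence is imaged.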

Each structure is given as a SMILES string. Inconclusive results are not listed. Active and inactive are the calls of the source. Unless noted, calls follow the shape of the dose curve; as a rule, active = well fitted curve in the direction sought with a large enough effect; inconclusive = small, poorly fitted or top-dose-only effect, or another doubt; inactive = no such curve, though single readings can be large; an effect the other way counts as inactive or inconclusive.

Chain of Thyrotropin-releasing hormone receptor (Homo sapiens) (P34981 whole entry, looked up): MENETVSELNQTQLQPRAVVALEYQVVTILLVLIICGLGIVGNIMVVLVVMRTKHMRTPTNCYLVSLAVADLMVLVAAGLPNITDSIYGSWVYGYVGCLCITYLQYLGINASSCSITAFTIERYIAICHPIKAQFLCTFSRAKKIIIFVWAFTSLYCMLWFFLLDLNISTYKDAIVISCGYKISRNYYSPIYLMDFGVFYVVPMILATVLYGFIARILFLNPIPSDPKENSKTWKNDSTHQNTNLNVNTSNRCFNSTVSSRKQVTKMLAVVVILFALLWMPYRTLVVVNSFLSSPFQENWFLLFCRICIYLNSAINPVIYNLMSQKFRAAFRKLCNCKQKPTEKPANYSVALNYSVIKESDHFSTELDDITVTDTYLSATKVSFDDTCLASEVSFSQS
Chain of Voltage-gated inwardly rectifying potassium channel KCNH2 (Homo sapiens) (Q12809 whole entry, looked up): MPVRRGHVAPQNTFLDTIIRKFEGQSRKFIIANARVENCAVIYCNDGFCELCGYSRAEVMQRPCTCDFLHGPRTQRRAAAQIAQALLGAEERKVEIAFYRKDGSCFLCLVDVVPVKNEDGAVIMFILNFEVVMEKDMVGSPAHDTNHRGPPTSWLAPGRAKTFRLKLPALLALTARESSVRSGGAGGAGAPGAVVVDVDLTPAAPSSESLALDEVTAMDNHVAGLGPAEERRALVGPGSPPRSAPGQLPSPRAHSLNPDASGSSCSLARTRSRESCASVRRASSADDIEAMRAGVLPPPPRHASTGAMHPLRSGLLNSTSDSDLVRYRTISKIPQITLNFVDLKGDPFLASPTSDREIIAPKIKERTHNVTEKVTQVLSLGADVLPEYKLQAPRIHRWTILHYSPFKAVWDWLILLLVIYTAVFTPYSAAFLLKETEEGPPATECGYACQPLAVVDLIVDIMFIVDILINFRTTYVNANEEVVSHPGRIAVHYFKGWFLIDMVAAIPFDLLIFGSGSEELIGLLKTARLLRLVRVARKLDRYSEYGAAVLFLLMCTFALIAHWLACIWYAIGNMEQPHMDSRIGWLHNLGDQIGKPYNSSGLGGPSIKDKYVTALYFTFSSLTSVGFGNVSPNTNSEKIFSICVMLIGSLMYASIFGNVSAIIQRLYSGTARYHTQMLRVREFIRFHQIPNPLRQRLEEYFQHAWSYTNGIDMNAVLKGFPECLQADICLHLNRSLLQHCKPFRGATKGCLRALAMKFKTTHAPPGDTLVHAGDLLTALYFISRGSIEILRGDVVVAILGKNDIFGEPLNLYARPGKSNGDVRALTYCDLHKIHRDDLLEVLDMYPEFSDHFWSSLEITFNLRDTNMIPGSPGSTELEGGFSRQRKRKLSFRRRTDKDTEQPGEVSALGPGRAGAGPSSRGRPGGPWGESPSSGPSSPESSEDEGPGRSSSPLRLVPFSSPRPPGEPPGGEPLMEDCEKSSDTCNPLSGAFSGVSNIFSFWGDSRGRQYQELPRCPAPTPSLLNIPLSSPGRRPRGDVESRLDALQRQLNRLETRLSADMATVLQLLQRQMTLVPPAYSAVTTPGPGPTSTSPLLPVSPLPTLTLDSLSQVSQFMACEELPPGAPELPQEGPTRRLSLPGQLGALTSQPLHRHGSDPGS
Chain of Thyrotropin receptor (Homo sapiens) (P16473 whole entry, looked up): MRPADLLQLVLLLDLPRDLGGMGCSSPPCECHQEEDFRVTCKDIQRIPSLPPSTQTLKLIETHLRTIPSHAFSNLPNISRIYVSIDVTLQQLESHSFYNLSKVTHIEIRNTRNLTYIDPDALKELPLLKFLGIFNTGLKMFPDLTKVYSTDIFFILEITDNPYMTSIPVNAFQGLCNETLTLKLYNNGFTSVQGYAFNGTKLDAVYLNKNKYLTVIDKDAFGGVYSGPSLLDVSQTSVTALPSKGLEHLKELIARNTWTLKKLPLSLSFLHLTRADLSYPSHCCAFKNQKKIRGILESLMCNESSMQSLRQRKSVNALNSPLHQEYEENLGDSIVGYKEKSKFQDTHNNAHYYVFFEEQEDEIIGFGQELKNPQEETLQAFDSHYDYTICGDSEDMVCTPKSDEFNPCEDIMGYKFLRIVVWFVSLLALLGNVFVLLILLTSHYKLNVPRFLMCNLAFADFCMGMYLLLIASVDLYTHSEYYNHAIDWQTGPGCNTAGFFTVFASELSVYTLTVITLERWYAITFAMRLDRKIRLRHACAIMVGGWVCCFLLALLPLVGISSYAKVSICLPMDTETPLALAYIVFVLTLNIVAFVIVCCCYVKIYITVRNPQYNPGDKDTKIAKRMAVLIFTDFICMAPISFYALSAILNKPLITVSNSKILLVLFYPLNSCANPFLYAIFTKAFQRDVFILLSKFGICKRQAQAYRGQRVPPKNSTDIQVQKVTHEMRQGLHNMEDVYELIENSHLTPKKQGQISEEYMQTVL

Turning to `O=C(O)C(Cc1ccc2c(c1)oc1ccccc12)NCP(=O)(O)O` (stereo not drawn), the Potency entry in experiment [1] is “inactive”.

As to `NC(CCC(=O)NCS(=O)(=O)O)C(=O)O` (stereo not drawn), the compound was called inactive in [2], in [14], in experiment [20], in experiment [22] and in experiment [23]. Also, in [3] (at 57.5 µM (top of the series)), the activity change, negative = inhibition is 1.69% (inactive). Besides, the figures for the max response in experiment [3] (measured here: cell count channel max response) and in experiment [3] (measured here: lipid channel max response) were 45.8% and 46.4%, respectively. The Potency result in experiment [4], in experiment [5], in experiment [6], in experiment [7], in experiment [8] and in experiment [9] was “inactive” each time. Moreover, the Potency entry in experiment [10], in [11], in [12], in experiment [13], in experiment [15] and in experiment [16] was “inactive” each time. The Potency result in experiment [17], in [18], in [19], in experiment [24], in experiment [1] and in experiment [25] was “inactive” throughout. In addition, in [21], the activation is 1.56% (inactive).
